Compound activity as filed in PubChem BioAssay.
An excerpt weighted towards active compounds, which were near 19% of everything screened.
HT1080NT lethal – kills 2HG-producing HT-1080-NT fibrosarcoma cells; hit rate 1.6% among 360,000; HT-1080-NT fibrosarcoma viability, CellTiter-Glo ATP luminescence, 48 h; AID 686970; Potency, µM (highest dose often 46.1 µM), actives largely listed as cytotoxic;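 further: NT is the 2HG producing partner of a matched IDH1 knockdown line; nearly all actives have a fitted effect of over 55% in size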
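Viability of the 2HG-overproducing fibrosarcoma line after 48 hours of compound exposure at 37 degrees C was determined by luminescence with CellTiter-Glo, and concentration-effect curves were then fitted and categorized.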
ELG1 repair inh – inhibitors of ELG1-dependent DNA repair in HEK293T cells; HEK293T ELG1-luciferase reporter, luminescence, 16 h; DNA damage induced by 5-fluorouridine; hit rate 2.3% among 330,000; AID 504467; Potency, µM (series often up to 46.1 µM), actives largely listed as inhibitors; further: nearly all actives have a fitted effect of over 55% in size
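Luminescence from the luciferase reporter, measured 30 min after ONE-Glo reagent at room temperature, was the read-out. Beforehand, 2,000 cells per well were exposed for 16 hr at 37 °C to 5-fluorouridine together with compound or vehicle.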
IL-1B inflam inh – inhibitors of inflammasome signaling (IL-1 beta secretion) | hit rate 4.7% among 360,000 | THP-1 LPS/ATP IL-1B secretion, AlphaLISA, 16 h; stronger effect = lower value | activity change, % at 57.5 µM; in the data active means activity change below about -50%; inconclusive means mostly about -30% to -49%
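Secreted IL-1B measured by AlphaLISA bead assay after 16 h compound exposure of THP-1 cells; compounds (final up to 57.5 uM) added 1 h before LPS (250 ng/mL) and ATP (1.25 mM) stimulation; lower signal means less secretion.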
DT40 TDP1 CPT – DT40-hTDP1 cell growth loss with CPT | chicken DT40 Tdp1-/-;hTDP1 cells + 20 nM CPT, ATP luminescence, 48 h | Potency, µM (highest dose often 46.2 µM), usual class: inhibitors | hit rate 12% among 420,000 | AID 686979; further: nearly all actives have a fitted effect of over 55% in size
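Chicken DT40 Tdp1-/- cells complemented with human TDP1, 400 cells/well, exposed to compounds plus 20 nM camptothecin for at least 48 h at 37 C; viability read as ATP content by CellTiter-Glo luminescence.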
HT1080 IDH1KD tx – kills HT-1080 cells with IDH1 knockdown | Potency, µM (series often up to 46.1 µM), most hits filed as cytotoxic | HT-1080 IDH1 knockdown viability, ATP luminescence, 48 h | hit rate 2% among 360,000 | AID 686971
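CellTiter-Glo luminescence after 48 h compound exposure at 37 degrees C of IDH1-knockdown HT-1080 cells in 5% FBS RPMI. %Activity scaled between DMSO wells and cell-free media wells, with curves fitted and assigned curve classes.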
DT40 TDP1 no CPT – qHTS for Inhibitors of human tyrosyl-DNA phosphodiesterase 1 (TDP1): qHTS in cells in absence of CPT; DT40 Tdp1-/- hTDP1 cells, no CPT, ATP luminescence, 48 h; Potency, µM (highest dose often 46.2 µM), hits mostly inhibitors; hit rate 15% among 420,000; AID 686978, 2013; further: nearly all actives have a fitted effect of over 55% in size
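Growth kinetics read by CellTiter-Glo luminescence after ≥48 hr at 37 °C. Cells: DT40 Tdp1-/- stably carrying human TDP1, 400 per well, compound exposure in the absence of CPT (DMSO vehicle).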
A number is an active result; i = inactive; ? = inconclusive; nt = not tested or not shown; [ ] = dose if it differs, or a comment. Unless noted, the call rests on the fitted dose curve; in most records, active means well fitted curve in the direction sought with a large enough effect; inconclusive means small, poorly fitted or top-dose-only effect, or another doubt; inactive means no such curve, though single readings can be large; an effect the other way counts as inactive or inconclusive.

SMILES	HT1080NT lethal	ELG1 repair inh	IL-1B inflam inh	DT40 TDP1 CPT	HT1080 IDH1KD tx	DT40 TDP1 no CPT
Cc1ccc(S(=O)(=O)N2CCN(C(=O)C(O)c3ccccc3)CC2)cc1 (stereo not given)	i	nt	i	i	i	i
Cc1nn(C2CCCO2)c(=O)nc1N (stereo not given)	nt	i	nt	nt	nt	nt
CC1CCCN(C(=O)c2ccc(Br)c(S(=O)(=O)N3CCOCC3)c2)C1 (stereo not given)	i	i	i	i	i	i
Cc1ccc(C)c(NC(=O)COC(=O)c2cc(=O)c3ccccc3o2)c1	i	i	?	i	i	i
CCOC(=O)[C@]12CCCC=C1N(Cc1ccc3c(c1)OCO3)C(=O)[C@H](CC(=O)NCc1ccc(OC)c(OC)c1)C2	i	nt	i	?	i	?
CC1CCC2(CC1)NC(=O)N(CC(=O)Nc1cccc(S(=O)(=O)N3CCOCC3)c1)C2=O (stereo not given)	i	i	i	i	i	i
O=C(NCCc1ccc(Cl)cc1)c1ccc(Cn2c(=O)[nH]c3ccccc3c2=O)cc1	nt	nt	nt	6.5µM	nt	3.7µM
CCC(C)c1ccc(NC(=O)C2CCCN(c3ncccn3)C2)cc1 (stereo not given)	?	i	i	20.6µM	?	18.4µM
C=CCc1c(C)nc(C)nc1N/N=C/c1ccccc1O	i	?	i	26µM	i	23µM
O=C(c1ccco1)N1CCN(Cc2nnnn2CCc2ccccc2)CC1	i	i	i	i	i	i
Cc1ccccc1C(=O)N1CCN(c2ccc(NC(=O)Cc3ccccc3)cc2)CC1	i	18µM	i	?	i	?
CCOc1ccc(NC(=O)C2CCN(S(=O)(=O)c3ccc4c(c3)C(C)(C)C(=O)N4C)CC2)cc1	i	i	i	i	i	i
O=C(Nc1nc(-c2ccccc2)cs1)c1ccccc1F	i	?	i	i	i	i
Cc1ccccc1C(=O)N1CCN(c2ccc(NC(=O)CSc3ccc(Cl)cc3)cc2)CC1	i	?	-72	16µM	?	10µM
CN(C)CCCNc1nc2cc(-c3cccc(C(F)(F)F)c3)sc2c(=O)n1C	?	nt	-66	18µM	?	?
C=C1C=C(C(F)F)n2ncc(C(=O)Nc3cccc(CC)c3)c2N1	nt	nt	nt	i	nt	i
Cc1ccc(O)c(C(=O)c2cc(C#N)c3nc4ccccc4n3c2)c1	i	?	i	?	i	9.2µM
CC(OC(=O)CCCN=C1NS(=O)(=O)c2ccccc21)C(=O)Nc1ccccc1F (stereo not given)	i	i	i	i	i	i
Cc1noc(C)c1S(=O)(=O)NC(=O)C1(C)CCN1C(=O)CC(c1ccccc1)c1ccccc1 (stereo not given)	i	nt	i	9.2µM	i	20.6µM
CS(=O)(=O)N1CCC[C@@]2(CCN(C(=O)Nc3ccccc3)C2)C1	nt	nt	nt	i	nt	i
COc1ccc(CCNC(=O)c2cc(C)oc2C)cc1OC	i	i	i	i	i	?
CCn1cnc2cc(NCc3cccs3)ccc21	i	?	i	i	i	i
Cc1ccc(C)c(N2CCN(C(=O)c3ccc4c(c3)c(C)c(C)n4C)CC2)c1	?	?	i	23µM	?	16µM
COc1ccc(NC(=O)CSc2nc(-c3ccco3)cc(C(F)(F)F)n2)c(OC)c1	nt	nt	nt	i	nt	i
Cc1ccc2c(c1)sc1nc(=O)n(-c3cccc(Cl)c3)c(=O)n12	i	?	i	?	i	?
O=C(Nc1ccc(N2CCCC2)cc1)c1cc(Cl)ccc1Cl	?	i	i	23µM	?	23µM
Nc1ccccc1C(=O)NCCCN1CCN(c2cccc(Cl)c2)CC1	i	nt	?	i	i	i
O=C(N/N=C/C(Br)=C\c1ccccc1)c1n[nH]c2c1CCC2	0.32µM	?	i	0.23µM	0.56µM	0.23µM
COc1cccc(N2C(=NC(=O)C3CCCCC3)SC3CS(=O)(=O)CC32)c1 (stereo not given)	i	i	i	i	i	i
COc1cc(OC)cc(-c2c(-c3ccc(F)cc3)c3cc(Br)ccc3n2C)c1	i	i	i	i	i	i
